# High-throughput results from PubChem BioAssay.
# An excerpt weighted towards active compounds, which were near 6.9% of everything screened.
# Beta apoptosis = blocks beta cell apoptosis | INS-1E cytokine-induced death, ATP luminescence, 48 h; percent of positive-control rescue, neutral wells zero | protection from apoptosis, % (no concentration beside the values) | actives 0.8% (n = 300,000);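 active = Every replicate reaches about 75%, or at least half do and their mean reaches it too, limit read from the data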;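 also: 0% = cytokine-treated negative control wells and 100% = positive control rescue; higher means more ATP so stronger rescue from cytokine killing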
# Mdm2-MdmX inh = inhibitors of human Mdm2/MdmX interaction. SaOS-2 split-luciferase Mdm2/MdmX complementation, luminescence. inhibition, % at 8 µM. actives 3% (n = 330,000);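 active = inhibition of at least 50% at 8 µM in the primary screen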
# Target sequence (O15151 whole entry, looked up): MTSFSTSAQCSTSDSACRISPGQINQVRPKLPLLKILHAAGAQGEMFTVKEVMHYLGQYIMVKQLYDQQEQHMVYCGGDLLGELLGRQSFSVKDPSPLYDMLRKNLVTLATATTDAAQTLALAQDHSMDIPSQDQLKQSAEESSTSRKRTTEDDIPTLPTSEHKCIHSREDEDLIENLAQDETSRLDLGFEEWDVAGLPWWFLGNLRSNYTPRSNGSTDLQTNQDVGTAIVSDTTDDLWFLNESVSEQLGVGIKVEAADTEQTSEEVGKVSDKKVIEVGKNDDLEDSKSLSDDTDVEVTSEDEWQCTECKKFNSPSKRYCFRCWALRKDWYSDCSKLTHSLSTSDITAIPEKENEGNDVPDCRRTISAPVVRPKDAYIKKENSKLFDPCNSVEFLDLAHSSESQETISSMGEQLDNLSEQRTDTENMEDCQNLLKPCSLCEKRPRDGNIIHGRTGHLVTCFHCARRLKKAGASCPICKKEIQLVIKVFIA
# Target sequence (Q00987 whole entry, looked up): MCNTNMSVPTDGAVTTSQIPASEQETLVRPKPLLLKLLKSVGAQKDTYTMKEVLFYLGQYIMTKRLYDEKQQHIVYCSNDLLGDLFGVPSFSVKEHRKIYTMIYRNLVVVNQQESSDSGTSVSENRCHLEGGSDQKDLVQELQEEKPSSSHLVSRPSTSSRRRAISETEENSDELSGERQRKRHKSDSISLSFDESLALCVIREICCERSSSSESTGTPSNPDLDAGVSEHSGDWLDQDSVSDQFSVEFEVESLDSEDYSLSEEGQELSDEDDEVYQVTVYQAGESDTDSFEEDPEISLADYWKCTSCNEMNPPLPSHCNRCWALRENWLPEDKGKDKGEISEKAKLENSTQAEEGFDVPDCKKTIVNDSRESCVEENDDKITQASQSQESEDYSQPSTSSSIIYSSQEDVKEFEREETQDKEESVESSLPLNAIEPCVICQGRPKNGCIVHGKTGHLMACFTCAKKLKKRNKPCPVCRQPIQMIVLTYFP
# CSC inhib = cancer stem cell inhibition | cancer stem cell-like cells viability, luminescence | inhibition, % at 7.5 µM | actives 1.1% (n = 300,000); in the data active = inhibition above about 75%; tested in HMLE shEcad cells
# MPTP inh = permeability transition pore inhibition; isolated mouse mitochondria, Ca2+ swelling absorbance, 30 min; inhibition, % at 10 µM; actives 1.4% (n = 360,000); AID 602449;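 active = inhibition of 50% or more, scaled per plate between neutral and stimulator controls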;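 also: 0% = DMSO wells given calcium and 100% = 1 mM EGTA wells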
# SKKanGAS inh = SKKanGAS growth inhibition | S. pyogenes SKKanGAS, kanamycin growth, BacTiter-Glo, 6 h | inhibition, % at 7.5 µM | actives 1.3% (n = 300,000) | AID 1662;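 active = mean replicate score, as percent of positive control median, at least 50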;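 also: strain carries kanamycin resistance gene driven by streptokinase promoter and grows in 40 µg/ml kanamycin; loss of luminescence reflects streptokinase promoter inhibition or plain growth inhibition; 0% = median of DMSO wells and 100% = positive control at its reference dose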
# GRIN3A LBD mod = NR3A (human) ligand-binding domain modulation; actives 2.5% (n = 340,000); NR3A LBD differential scanning fluorimetry, Tm shift; 0% = protein alone, 100% = glycine-bound protein; Tm shift relative to glycine control, % at 25 µM;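 active = melting temperature shift of at least 10% of the positive control shift, at one fixed dose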
# Mdm2 MdmX conf = human Mdm2/MdmX binding inhibition, confirmed | shares compounds with Mdm2-MdmX inh | luminescent assay | inhibition, % at 8 µM | actives 55% (n = 10,000); in the data active = inhibition above about 40%
# FLuc counter = full-length luciferase inhibition in Mdm2/MdmX counter-screen. shares compounds with Mdm2-MdmX inh. SaOS-2 full-length luciferase counterscreen, luminescence. inhibition, % at 8 µM. actives 77% (n = 6,200);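 active = mean inhibition at 8 µM reaching about 37%, which flags the compound as non-specific, limit read from the data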;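 also: p53-null SaOS-2 cells with luciferase driven by a doxycycline-inducible promoter; compound on cells about two nights before reading with doxycycline added after day one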
# * marks the source's active call; other numbers are inactive results; / = no result shown.
SMILES,Beta apoptosis,Mdm2-MdmX inh,CSC inhib,MPTP inh,SKKanGAS inh,GRIN3A LBD mod,Mdm2 MdmX conf,FLuc counter
Cc1ccccc1-n1c(C)nc2ccsc2c1=O,/,-11,1,0,-6,1,/,/
CCCCn1c(N)c(C(=O)NCCN2CCOCC2)c2nc3ccccc3nc21,-2,4,14,-1,11,-2,/,/
Cn1c(=O)c2c(ncn2CCCl)n(C)c1=O,2,-30,-6,0,-4,-2,/,/
Cc1cccc(-n2c(O)c(/C=C3/C(c4ccccc4)=Nc4ccccc43)c(=O)[nH]c2=O)c1,19,54*,65,24,-8,-3,57*,36
Cc1ccc(-c2cc(-c3ccccc3)cc(-c3ccccc3)[n+]2-c2ccccc2)cc1,121*,96*,25,11,-4,-4,92*,13
CCOC(=O)C1=CC(=C2C(=O)N(CC)C(=S)N(CC)C2=O)c2ccccc2O1,-5,18,10,/,3,2,/,/
Cc1ccc(Oc2cc(NN3CCCCC3)c([N+](=O)[O-])cc2[N+](=O)[O-])c([N+](=O)[O-])c1,-1,51*,17,0,10,-2,28,/
CC(=O)O[C@@]12CO[C@@H]1C[C@@H](O)[C@@]1(C)C(=O)[C@H](O)C3=C(C)[C@@H](OC(=O)[C@H](O)[C@@H](NC(=O)c4ccccc4)c4ccccc4)C[C@@](O)([C@@H](OC(=O)c4ccccc4)C12)C3(C)C (some centres not stated),3,51*,-2,-2,12,-6,61*,48*
CCOC(=O)c1ccccc1C(=O)OCC,-11,-9,-8,2,17,3,/,/
CN1CCc2cc(O)cc3c2[C@H]1Cc1ccc(O)c(O)c1-3,-3,6,0,0,-2,2,/,/
CCC(C)C(=O)N[C@@H](c1ccccc1)[C@@H](O)C(=O)O[C@H]1C[C@@]2(O)[C@@H](OC(=O)c3ccccc3)C3[C@](C)(C(=O)[C@H](OC(C)=O)C(=C1C)C2(C)C)[C@@H](O)C[C@H]1OC[C@@]31OC(C)=O (some centres not stated),15,62*,53,-2,4,-2,66*,39*
Cc1ccccc1-n1c(O)c(/C=C2/C(c3ccccc3)=Nc3ccccc32)c(=O)[nH]c1=O,15,57*,67,38,0,-17,63*,66*
CCOC(=O)c1cccc(-[n+]2c(-c3ccccc3)cc(-c3ccccc3)cc2-c2ccccc2)c1,135*,89*,19,5,-7,-4,50*,33
COc1ccc(C(C)=O)cc1Cc1c(O)[nH]c(=S)[nH]c1=O,-9,-1,-8,0,1,2,/,/
CN1C2CCC1CC(OC(=O)c1ccc(Cl)cc1)C2 (configuration not stated),/,26,28,-2,-7,-2,/,/
CCOc1ccc(NC(=O)c2c(C)nn(Cc3ccccc3)c2Cl)cc1,-7,14,1,0,3,5,/,/
CCOc1ccc(-c2c(C)n(-c3ccc(OCC)cc3)c3[n+]2CCCCC3)cc1,/,88*,34,48,3,-1,87*,49*
COc1cc2c(cc1O)C[C@H]1c3c(cc(O)c(OC)c3-2)CCN1C,-3,12,-10,-1,/,-3,/,/
C[n+]1c(-c2ccccc2)cc(-c2ccc(Cl)cc2)cc1-c1ccccc1,39,23,4,0,-2,0,/,/
N#CCN1CCN(c2ccc(C(F)(F)F)cc2)CC1,-7,3,13,0,1,-9,/,/
CCOC(=O)[C@]12Cc3cc(Cl)ccc3[C@H]1N(CC(=O)OC)C(=O)c1ccccc12,/,/,/,-4,/,/,/,/
COc1ccc(-c2nn(CCC#N)cc2C(=O)NCc2ccccc2)cc1[N+](=O)[O-],-10,0,-17,0,4,1,/,/
CC12CCC(=O)C=C1CC(O)C1C2CCC2(C)C1CCC2(C)O (configuration not stated),/,/,/,-1,/,1,/,/
N#CC(C#N)=C(N)c1cccnc1,/,55*,5,1,-6,0,-24,/
COC(=O)C1=C(c2ccccc2OCc2ccccc2)C[C@@H]2CC[C@H]1N2C(=O)NC1CCN(Cc2ccccc2)CC1,7,51*,12,3,/,1,18,/
SMILES,Beta apoptosis,Mdm2-MdmX inh,CSC inhib,MPTP inh,SKKanGAS inh,GRIN3A LBD mod,Mdm2 MdmX conf,FLuc counter
O=C(C1CC(c2ccccc2O)=NO1)N1CCC2(CC1)OCCO2 (configuration not stated),-8,-15,12,-2,1,-1,/,/
Cc1cccc(-n2c(/C=C/c3ccc([N+](=O)[O-])o3)nc3ccccc3c2=O)c1,-13,94*,89*,1,20,0,57*,42*
Cc1ccc(N2C(=O)NC(=O)/C(=C/C=C/c3ccco3)C2=O)cc1,9,54*,79*,0,5,1,32,/
O=[N+]([O-])c1cc(F)c(N2CCCCC2)cc1Br,0,8,-11,1,-2,-1,/,/
COc1ccc(C2C3C=CC(C3)C2C(=O)O)cc1 (configuration not stated),/,/,/,0,/,/,/,/
CCN1CCN(c2ncnc3ccc(Br)cc23)CC1,-8,62*,/,16,1,1,62*,42*
COc1c(/C=C2/C(=O)NC(=O)N(C)C2=O)c(CCN(C)C(=O)c2ccccc2)cc2c1OCO2,8,5,-1,11,3,-4,/,/
CC(C)CN1CCN(Cc2c(F)cccc2Cl)CC1CCO (configuration not stated),2,30,-5,2,10,-1,/,/
C[C@@H]1O[C@@H](O[C@H]2C[C@@H](O)[C@]3(CO)[C@H]4[C@H](O)C[C@]5(C)[C@@H](C6=CC(=O)OC6)CC[C@]5(O)[C@@H]4CC[C@]3(O)C2)[C@H](O)[C@H](O)[C@H]1O,-4,83*,95*,/,-2,0,80*,12
